First the molecules themselves.
B1: GBRAP_53_6397 (protein)
chain: SAATIAALLAELRALIAEVDADPTLDPEEVAARAGELLRAAVAAGAPAAELTALARELAAAVAARGLGVEVGTRLAATAAAAGAEEVAAVFTEAAVEDLE
B2: GBRAP_26_5497 (protein)
chain: FLEEILEELRREIKEILKDESPELQAAVIATAEDLLLEADEEIEENAEDEEKIKEAIEKAVEEMRKELERFGLSEEKIEKIVEALRRALEKVAERIKEEA
B3: GBRAP_52_5995 (protein)
chain: SAARIEAVAREIVALVLAGDREGARALIRKAFRELSDEEIVEMVRLATRLLMEDPRATDEDIRTFIDLVLDTAEEEGLDEETIADIIGAIATAIKEAELK
B4: GBRAP_125_3094 (protein)
chain: EEEALLAALRRLALALGFSEEEAEELAELAARSSLRQTLYALFAAEGYEELADLVEKLTEEQAREALLRLAAWLDAHPDASREEVVARAREIAEELLAAA
B5: GBRAP_160_4419 (protein)
chain: DELIEEVDELLDETEELVVELVEEGKREEAIAALRVGAGEILLLLDEDESVSEETEEKVDKILDETIKKFEENKDASPEEVRELLDKAREEILAVLKEGS
B6: GBRAP_137_3646 (protein)
chain: PNVTITKETIDDLVEINIEFDDPEKAEEAAELIRDVAHEHGALAVSIEINEDGTLEATIWVPKDKAQALIDALVTRLRTELGANVTVIDKDTGETTVVKA
B7: GBRAP_137_3669 (protein)
chain: MIEAEIELENGLAFARITVEGSKEELERAAEIAEDIAGEIPNLAVSVELSEDGTLVIDVFGTKEDVLKFLKELAKRLNKTVKVKTKNLETGEEKEEVIEP
B8: GBRAP_125_3103 (protein)
chain: EEEELLEALKALALALGFSEEDAEEAAELARRFSLKNTLIAILLAEGEEELAELVEKLTEEQAKEVLKKLAEWLKENPNASKEEVIKKLKELVEEALKKA
B9: GBRAP_125_3101 (protein)
chain: MEEELLEALKRFALALGFSEEDAEEAAELAKKFSLKQTLIALLLAEGEEELAELVEKLTEEEAKEVLLKLDEYLKKNPNASKEEVLKKFKELVEEALKAS
B10: GBRAP_125_3104 (protein)
chain: SEEELLEDLKALALALGFSEEDAEEAARLAAEFSLKNTLIAILLAEGEEELAELVEKLTEEQAKEVLKKLAEYLKKHPNATKEEVIEKFKELVEEALAKS
B11: GBRAP_125_3102 (protein)
chain: EEEELLEALRRLALALGFSEEEAEEAARLAREFSLRQTLIALLLAEGEEELAELVEKLTEEQAKEVLRRLAEYLEAHPDATREEVVAKLRELVEEALAAA
B12: GBRAP_184_5289 (protein)
chain: MVEEVVIEAENAEEAIKKIKEAAEKAKKEGKKLRLYLFLKNVDVEGFKKIAELLKELKEEGIIEDAIVEILDERTEEETDKFVEIADKAGIRLVIALSDE
B13: GBRAP_128_3375 (protein)
chain: VNEEFLKEIEELVEKMLESSVEEVRELTKKIVELLSKASLEEQEAAVEIILEKLPEFSVEKLEAIADVLREERKKASPELQELLADVEVEALNEAEEKEE
B14: GBRAP_184_5038 (protein)
chain: AIKEVTIEAKDLEELKAKLAELEEEMKNFKGDLIVHVKSPKFTKEMVEELMSTLKNMLDKGYISSATVGLDGEMTEEVVDLAVKLADEAGIKVVLALDEE
B15: GBRAP_11_2726 (protein)
chain: RKETILKFAKEAEALAKEIEKLIKEGPTKEGLEKLAKKAKALYEAAKKAGLPEDIVETLKIAAELLKEAIADPKNAEKYLREAAAAFRVAAGLLLLEAEE
B16: GBRAP_14_3852 (protein)
chain: IEELIKAVEETAKETKEMAKEVLPEHAEEVNKKIEELAKKIIKKIKEENLNKEEVAELMDEFAEELAKFIKEKGFANETEIAAIRATILNEAALKLDEIE
B17: GBRAP_150_3939 (protein)
chain: DLEELLLLAQGIETDLELALEPGFDKLKLAERALELAKDIAKESDEELKKLAEELIKLLEEAIKAIKAGAEEKEIQKLLEEALRKARELIEEIEKKIEEE
B18: GBRAP_9_7172 (protein)
chain: LKAAAAAAIAELREARDFILEIAPEAAAGAVDAAFDALIAALEAARADPTVTPEQFEATLAAGFAAIRAAAAAHLSPEVAAAVETEMLTVRDIADEKLDE
B19: GBRAP_95_7026 (protein)
chain: EDDQLLVDSLTEVLETYVDLGDEERAREAARRLVRALRENGILPLPKSISVEAAKLILEVALEELDLEELEALAKQLIEATKDEEVRKYAEAKIAEKRAR
B20: GBRAP_52_6035 (protein)
chain: MEERMRELARRIVELLLAGREEEARRLIREAVETLSEEELKLLGEELARLAREAAPEDLDAIMEAAFLLADALEEGGYDEVLADDLLARVAAAAVANLQA
B21: GBRAP_52_6034 (protein)
chain: MRERMRRLAEEAVALALAGDEEGAKALIKEAVETLSEEELKLLGEELARLAREAAPEDLDAIMEVAFWLADALIEAGYDEVFADDLEARVARAAVENLQA
B22: GBRAP_52_6042 (protein)
chain: MEERMRELAEEILALYLEGREEEARKLIREAVETLSEEELKLLGEALAELAREAPPEHLDAYMQAAFDLADALEEAGYDEVLADDLEARVAAAAVENLKR
B23: GBRAP_160_4751 (protein)
chain: SEALKKLKEEVKKIFEEGIEMLKEVPAEEAPTVLRGVMGEVLMEVFSSEAASDELEEEVGEVVDKAEAEAAANANAPVEYHIELLEKAKKEILEIIEKEI
B24: GBRAP_52_6275 (protein)
chain: MEEEAERLAEEFIRVALEGSEEEIREFARRLVEEKSEELIARVLEIVVEKAEELNAEEIEKLLEAVLILEGELEEAGRDPLPAQDAAARLAKLHEEKLKE
B25: GBRAP_78_6606 (protein)
chain: EVEELLEEAIELLSKAAKLLKELPPEVRDELMDLLVEAMSLLLESIEEGPNLKLLEEALKHVEEAIELLKKEKTPEAEKIIKLLEEAKEKIEKAIKLLKK
B26: GBRAP_184_5238 (protein)
chain: KVLEVTVEAADAEELRAKLEAVFAEAEAAGARVRLDVLVEELTPEKVDVLTEEIARMAAAGLLDLVEVTSSTPIAEEHIDRLVAAADAAGVRLVIAEPDE
B27: GBRAP_57_6464 (protein)
chain: MSPLEKALEHFEKAIKLIEEGASLEEILEEVEKGLEELDHTLLLDILLLLDPSARSDLSREELRERLLELVRRYLEEKGREEALKALKLMAGQVEMALTE
B28: GBRAP_125_3136 (protein)
chain: KRAALLALAEALARAMGFSEEEIAEIRRLAEAHDPAQTIVAIFLAAGAEEAAELAAEVLDKLSEEEIAALRALAEAARDLPLEEAVARLLAALKEAKAKL
B29: GBRAP_52_6252 (protein)
chain: MRARLRADAREILELVKEGREEEARRLAREIAETYNEEELRLFIDEFAALAAEAPKEDIDDVWRAAEILAEALEEAGWEEVLVDDALARTAAALVKVEAK

In all, about 4,500 sequences were measured (“median log2 fold change of GCK-ALFA target abundance (FLAG IP / Myc IP barcode read proportion)”: median about 0.078, lowest 2% from about -0.6 on). The sample as a whole holds a higher share of the lowest values than the screen did.

This test deals with GABARAP, O95166. Nature of the test: median log2 fold change of GCK-ALFA target abundance (FLAG IP / Myc IP barcode read proportion) (log2 ratio); each designed protein is fused to an ALFA-tag nanobody in HEK293 cells to bring the named protein to FLAG-tagged glucokinase (GCK); Myc marks an untargeted standard; higher = target protein stabilised (more abundant). As to conditions: target protein: 3xFLAG-MCP-GCK-ALFA reporter; HEK293 landing pad (RPLP). Summed up: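 The readout is target abundance, the per-binder median log2 ratio of FLAG to Myc barcode read proportions. It came from HEK293 landing-pad cells carrying a recombined ALFA-nanobody-fused binder library, induced with 2 μg mL^−1 doxycycline and transfected with a plasmid for a FLAG-tagged target and a Myc-tagged standard. After 48 h, lysates were immunoprecipitated with anti-FLAG and anti-Myc, and circular RNA barcodes were reverse transcribed, amplified and sequenced. Each barcode needed a proportion of at least 10^−7 in both replicates and each binder at least 3 barcodes per replicate, a pseudocount of 10^−6 was added, and the replicates were pooled.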
Chain of GABARAP, O95166 (O95166 whole entry, the tested form may be a part): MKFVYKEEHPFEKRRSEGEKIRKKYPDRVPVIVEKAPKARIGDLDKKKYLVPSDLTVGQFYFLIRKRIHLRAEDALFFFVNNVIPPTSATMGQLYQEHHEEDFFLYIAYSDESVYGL
Turning to B1, the “median log2 fold change” value is 0.226.

With B2, the “median log2 fold change” value worked out at 0.312.

Regarding B3, the “median log2 fold change” value is -0.964.

For the molecule B4, the “median log2 fold change” value stood at 0.075.

As for B5, the “median log2 fold change” value was -0.0618.

Turning to B6, the “median log2 fold change” value was -0.0128.

Turning to B7, the “median log2 fold change” value worked out at 0.0022.

With B8, the “median log2 fold change” value was -1.16.

Regarding B9, the “median log2 fold change” value is -0.382.

Take B10: the “median log2 fold change” value was -0.801.

Regarding B11, the “median log2 fold change” value is -0.364.

B12: the “median log2 fold change” value is -0.121.

Take B13: the “median log2 fold change” value worked out at 0.132.

For B14, the “median log2 fold change” value worked out at 0.0979.

Regarding B15, the “median log2 fold change” value worked out at 0.0545.

With B16, the “median log2 fold change” value was 0.15.

Turning to B17, the “median log2 fold change” value came to 0.139.

Turning to B18, the “median log2 fold change” value was -0.00921.

With B19, the “median log2 fold change” value stood at 0.182.

With B20, the “median log2 fold change” value is -0.612.

For the molecule B21, the “median log2 fold change” value is -0.573.

Consider B22, for which the “median log2 fold change” value was -0.435.

For B23, the “median log2 fold change” value is -0.117.

Regarding B24, the “median log2 fold change” value is 0.0823.

B25: the “median log2 fold change” value was -0.743.

Take B26: the “median log2 fold change” value was 0.168.

Turning to B27, the “median log2 fold change” value was 0.249.

With B28, the “median log2 fold change” value was -0.351.

With B29, the “median log2 fold change” value is -0.272.

The values above are taken from the supplement of paper PMC12632987.
